Hit rate of the full screen: of about 1,300 compounds, fewer than 10 were called active. Another 9% or so got no clear call; they are omitted. Only a sample is shown. Values without a mark were called inactive. Calls follow the shape of the dose curve; as a rule, active = well fitted curve in the direction sought with a large enough effect; inconclusive = small, poorly fitted or top-dose-only effect, or another doubt; inactive = no such curve, though single readings can be large or run the other way.
test: qHTS for antagonists of the Thyroid Stimulation Hormone Receptor: Hit Validation in Parental Cell Line; settings: parental HEK293 cells lacking TSHR, counter-screen; series mostly up to 56.9 µM; activity change, negative = inhibition: at the top concentration; also: 0% is about no effect
Text: The thyroid-stimulating hormone receptor (TSHR) is a member of the 7 trans-membrane-spanning receptor (7TMR) family of cell surface receptors. TSHR-mediated hyperthyroidism is important in thyroid pathology. The development of small molecule antagonists of TSHR may lead to therapeutic approaches for TSHR-mediated hyperthyroidism caused by constitutively activating mutations or stimulating auto-antibodies associated with Graves' disease. Graves' disease is the leading cause of hyperthyroidism and is caused by autoantibodies that stimulate TSHR (TsAbs) causing thyroid growth and unregulated overproduction of thyroid hormones and existing treatments have liabilities (agranulocytosis). In addition, TSHRs are known to be expressed in multiple extrathyroidal tissues including bone, brain, kidney, testis, fat and cells of the immune system but the role of the TSHR in these tissues is not clear. Therefore, TSHR antagonists/inverse agonists could be used as probes of extrathyroidal TSHR function. Finally, TSHR inverse agonists, which are a subclass of antagonists that inhibit agonist-independent (or basal or constitutive) TSHR signaling, could be used to inhibit TSH-independent signaling in patients with recurrent or metastatic thyroid cancer who are receiving thyroid hormone to suppress TSH.
In collaboration between scientist from the NCGC and the NIDDK, a miniaturized HTRF high-throughput screen was developed. It's a cell based assay, where an anti cAMP antibody contains a fluorescent cryptate tag (excitation 337 nm; emission 620 nm) and the acceptor is cAMP-d2 (excitation 620 nm; emission 665 nm). When antibody and cAMP-d2 interact and are excited by a 337 nm light, a FRET occurs resulting in emission at 665 nm. The assay is competition between cAMP-d2 and cAMP (from the cell lysate). The homogeneous protocol allows for one step dispense after stimulation that is automation friendly. This is a hit validation assay in a counterscreen using parental HEK 293 cells lines.
NIH Chemical Genomics Center [NCGC]
NIH Molecular Libraries Probe Centers Network [MLPCN]
Assay Provider: Marvin Gershengorn, NIDDK
An anti cAMP antibody contains a fluorescent cryptate tag (excitation 337 nm; emission 620 nm) and the acceptor is cAMP-d2 (excitation 620 nm; emission 665 nm). When antibody and cAMP-d2 interact and are excited by a 337 nm light, a FRET occurs resulting in emission at 665 nm. The assay is competition between cAMP-d2 and cAMP (from the cell lysate). The homogeneous protocol allows for one step dispense after stimulation that is automation friendly. This assay uses parental HEK-EM 293 cells

SMILES | activity change, negative = inhibition [%]
CS(=O)(=O)c1ccc(C(=O)OCC(=O)NC(=O)C2CCCCC2)cc1[N+](=O)[O-] | 0.578
N#CC(C#N)=NNc1ccc(S(=O)(=O)N2CCCCC2)cc1 | -1.81
O=C(CN1C(=O)c2ccccc2S1(=O)=O)NCCSCc1cccc(Cl)c1 | -1.03
O=C(CNc1ccc(C(F)(F)F)cc1)Nc1cccc(S(=O)(=O)N2CCCC2)c1 | 0.458
Cc1ccc(/C=C/C(=O)Nc2ccc(Oc3ccccc3)cc2)o1 | -2.86
Cc1ccc2nc(NC(=O)C3CCN(S(=O)(=O)c4cc([N+](=O)[O-])ccc4Cl)CC3)sc2c1 | -2.06
NS(=O)(=O)c1ccc(NCc2ccccc2OCc2ccccc2F)cc1 | 1.37
Cc1ccc(NC(=O)COc2cccc3c2OC(C)(C)C3)c(O)c1 | -0.793
CC(C)c1ccc(OCC(=O)Nc2cccc3c2CCCC3)cc1 | 4.59
COc1cc(/C=C(\C#N)c2nc3ccccc3s2)cc([N+](=O)[O-])c1O | -6.23
Cc1ccc(NC(=O)c2ccccc2NS(=O)(=O)c2ccc(F)cc2)cc1S(=O)(=O)N1CCCCC1 | -5.23
CC(C)Oc1ccc(C(=O)Nc2ccc(Cl)c(S(=O)(=O)Nc3ccc(Cl)cc3)c2)cc1 | 0.687
Cc1csc2ncnc(N3CCN(S(=O)(=O)c4cccc(C(F)(F)F)c4)CC3)c12 | -0.152
COc1cccc(COc2cc3ccccc3nc2C)c1 | 1.35
O=C(Cn1nc(Cc2cccnc2)c2ccccc2c1=O)NCC1COc2ccccc2O1 (stereo not given) | 5.27
CCCc1ccc(-c2c(C)sc(NC(=O)c3ccnn3C)c2C#N)cc1 | -6.47
Cc1ccc(OCc2cc(C(=O)NC3CCCCC3)no2)cn1 | -0.0859
CN(c1ccc(OCC(=O)Nc2nc3ccccc3s2)cc1)S(=O)(=O)c1ccccc1 | -12.7
COCC1CCCCN1C(=O)C1CCN(c2nc(-c3ccccc3)nc3c2CCC3)CC1 (stereo not given) | -0.886
Clc1ccc2c(c1)-c1nnc(Br)n1-c1ccccc1S2 | 6.35
O=C(Nc1ccncc1)c1cccc(S(=O)(=O)N2CCc3ccccc32)c1 | -2.96
Clc1cc(Cl)c(OCc2nc(-c3ccccn3)no2)cc1Cl | -4.07
COc1ccc(NS(=O)(=O)c2cccc(NC(=O)C3=NN(c4ccccc4)C(=O)CC3)c2)cc1 | -3.01
O=c1cc(C(F)(F)F)[nH]c2ccc(OC(F)(F)F)cc12 | 4.01
COC(=O)c1ccc(COc2cc(O)c3c(c2)OC(C)(C)CC3=O)cc1 | -0.0715

SMILES | activity change, negative = inhibition [%]
CC1CCC(C(C)C)C(OC(=O)Cn2c(-c3ccccc3)[n+](C)c3ccccc32)C1 (stereo not given) | 2.05
O=C(O)c1cccc(NC2=C(Cl)C(=O)c3ccccc3C2=O)c1 | -14.8
C=CCC1(CC=C)CCCN1C(=O)c1cc(COc2ccc(C)nc2)on1 | 0.634
CCCC(=O)Nc1cccn(Cc2ccccc2Br)c1=O | -0.796
Cc1ccc(-n2c(Cl)c(Cl)nc(Cl)c2=O)cc1 | -20.4
C=CCN1C(=O)C(Cc2ccc(OC)cc2)S/C1=N/N=C/c1ccco1 (stereo not given) | 2.46
O=C(Nc1nc(-c2cccs2)cs1)c1ccc(S(=O)(=O)N2CCCCC2)cc1 | -9.31
Cc1ccc(NC(=O)C(C)c2ccc(-c3ccccc3)c(F)c2)cc1 (stereo not given) | 0.0015
CN(C)S(=O)(=O)Oc1cccc(C(=O)Nc2ccc(Cl)c(Cl)c2)c1 | -6.85
COc1ccc(-c2csc3ncnc(N4CCN(S(=O)(=O)c5cccs5)CC4)c23)cc1 | 0.325
Cc1ccc(C2=NS(=O)(=O)N(C)C(C(=O)NCc3ccc(F)cc3)=C2)cc1 | 2.08
Cc1nc2ncnn2c(N2CCCC(C(=O)Nc3ccccc3Br)C2)c1C (stereo not given) | 5.02
COc1cccc(C(=O)Nc2ccc(NC(=O)C3CCCCC3)nc2)c1 | -5.39
COc1ccc(NS(=O)(=O)c2ccc(N/N=C(\C)c3ccncc3)c([N+](=O)[O-])c2)cc1 | -6.85
O=C(Nc1ccc(N=Nc2ccccc2)cc1)c1ccccc1Cl | -5.44
CCn1c(=NC(=O)CSC(C)=O)sc2ccccc21 | 0.315
O=S(=O)(c1ccc(Cl)cc1)N1CCN(c2ncnc3sccc23)CC1 | -4.26
Cc1cc(C)n(C(=O)/C(C#N)=N/Nc2cc(Cl)cc(Cl)c2)n1 | 0.0538
O=C(Nc1ccc(Br)cc1)c1cccc(S(=O)(=O)Nc2cnc3ccccc3c2)c1 | -3.55
Cc1cc(=O)[nH]c(SCC(=O)Nc2ccc(Br)cc2)c1C#N | -3.68
CC(=O)c1c(C)[nH]c(C(=O)COc2cc(C)ccc2C(C)C)c1C | 0.826
CC(=O)c1ccc(N2CCN(C(=S)Nc3ccc(Oc4ccccc4)cc3)CC2)cc1 | -1.07
Cc1ccc(CN2CCc3c(OCc4ccc(F)cc4)cccc3C2=O)cc1 | -2.57
Cc1sc2nc(-c3ccccn3)[nH]c(=O)c2c1-c1ccccc1 | -1.49
CC(C)C(C)NC(=O)COc1ccc(Sc2ccc(OCC(=O)NC(C)C(C)C)cc2)cc1 (stereo not given) | -0.802

Source: PubChem BioAssay AID602441 (National Center for Advancing Translational Sciences (NCATS), 2012)
